Inconclusive results are not listed. A call without a number means that no potency is given here. Active and inactive are the calls of the source. Calls follow the shape of the dose curve; as a rule, active = well fitted curve in the direction sought with a large enough effect; inconclusive = small, poorly fitted or top-dose-only effect, or another doubt; inactive = no such curve, though single readings can be large; an effect the other way counts as inactive or inconclusive.
What was measured:
[1] = target: Glutathione peroxidase 1 (Homo sapiens) (UniProt P07203); experiment: Primary qHTS Assay for Inhibitors of Recombinant Selenoprotein Glutathione Peroxidase 1 (GPX1) (AID 1845191); also: nearly all actives have a fitted effect of over 65% in size
Sequence of Glutathione peroxidase 1 (Homo sapiens) (P07203 whole entry, looked up): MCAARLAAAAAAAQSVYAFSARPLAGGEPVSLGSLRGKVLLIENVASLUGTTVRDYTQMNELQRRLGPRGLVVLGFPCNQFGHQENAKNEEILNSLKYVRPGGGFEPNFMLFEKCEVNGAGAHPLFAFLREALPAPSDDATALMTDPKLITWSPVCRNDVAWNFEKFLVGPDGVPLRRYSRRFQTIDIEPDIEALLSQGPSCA
Procedure, shortened: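 GR-coupled assay: compounds preincubated 30 min at room temperature with GPX1, then reaction started with CHP; final 10 nM GPX1, 1 mM GSH, 0.5 mM CHP, 0.5 mM NADPH, 100 nM GR, 0.01% BSA, pH 7.5 Tris buffer. NADPH fluorescence (340/450 nm) read at 0 and 15 min.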

[2] = target: Phospholipid hydroperoxide glutathione peroxidase GPX4 (Homo sapiens) (UniProt P36969); experiment: Primary qHTS Assay for Inhibitors of Recombinant Selenoprotein Glutathione Peroxidase 4 (GPX4) (AID 1845192); also: nearly all actives have a fitted effect of over 65% in size
Sequence of Phospholipid hydroperoxide glutathione peroxidase GPX4 (Homo sapiens) (P36969 whole entry, looked up): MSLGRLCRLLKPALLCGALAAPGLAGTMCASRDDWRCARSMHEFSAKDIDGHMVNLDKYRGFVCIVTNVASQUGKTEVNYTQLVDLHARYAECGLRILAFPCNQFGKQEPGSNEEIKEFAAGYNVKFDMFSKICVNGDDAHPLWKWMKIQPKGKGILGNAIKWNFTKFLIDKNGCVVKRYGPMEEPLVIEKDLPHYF
Procedure, shortened: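 GR-coupled assay: recombinant GPX4 preincubated 30 min with compound at room temperature; final 200 nM GPX4, 1 mM GSH, 0.5 mM cumene hydroperoxide, 0.5 mM NADPH, 100 nM GR, 0.01% BSA, pH 7.5 Tris. NADPH fluorescence (340/450 nm) read at 0 and 15 min.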

[3] = target: Luciferin 4-monooxygenase (Photinus pyralis) (UniProt P08659); experiment: Primary firefly luciferase (FLuc) qHTS assay for identification of artifact compounds. (AID 1845220); conditions: outcome: dose series up to 54.1 µM; also: nearly all actives have a fitted effect of over 60% in size
Procedure, shortened: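 Titrated compounds were incubated 15 min at RT, protected from light, with luciferin and ATP at 10 uM; reaction started with 10 nM FLuc, luminescence imaged at 5 min, and concentration-response fitted by Hill equation.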

[4] = Primary fluorescence-based thiol-reactive (MSTI) qHTS assay for identification of artifact compounds. (AID 1845221);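 also: series mostly up to about 54 µM; thiol-reactive compounds lower the probe fluorescence signal; nearly all actives have a fitted effect of over 65% in size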
Procedure, shortened: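 Reactivity toward the thiol probe MSTI (4 uM) is scored by fluorescence at Ex/Em 525/598 nm after 1 h at room temperature. Acetyl-MSTI and MSTI define the activity scale.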

[5] = test system: Nanoluciferase (engineered Oplophorus gracilirostris luciferase); experiment: Primary Nanoluciferase (NLuc) qHTS assay for identification of artifact compounds. (AID 1845222);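 also: NLuc secreted into diluted conditioned medium of S16 cells; series mostly up to about 54 µM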
Procedure, shortened: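 qHTS format, against NLuc in S16 cell-conditioned medium. Nano-Glo substrate 1:100 was added after 15 min at room temperature. Luminescence was taken after a further 5 min.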

[6] = Primary redox qHTS assay for identification of artifact compounds. (AID 1845223)
Procedure, shortened: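 Amplex Red (25 uM) and HRP (250 mU/mL) in HBSS, with compounds for 15 min, then 250 uM DTT for 30 min, room temperature, dark. Fluorescence 525/598 nm read; normalized to DMSO and 10 uM DA3003; Hill fit.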

CC(C)=CCC1C(=O)N(c2ccccc2)N(c2ccccc2)C1=O
Potency [1]: inactive
Potency [2]: inactive

COc1ccc(OC)c(C(O)CNC(=O)CN)c1 (stereo not given)
Potency [1]: inactive
Potency [2]: inactive

CC1(C)O[C@@H]2C[C@H]3[C@@H]4C[C@H](F)C5=CC(=O)CC[C@]5(C)[C@H]4[C@@H](O)C[C@]3(C)[C@]2(C(=O)CO)O1
Potency [1]: inactive
Potency [2]: inactive

CC(C)(C)NC(=O)[C@@H]1CN(Cc2cccnc2)CCN1C[C@@H](O)C[C@@H](Cc1ccccc1)C(=O)N[C@H]1c2ccccc2C[C@H]1O
Potency [1]: inactive
Potency [2]: inactive
outcome [3]: inactive
Potency [4]: inactive
Potency [5]: inactive
outcome [6]: inactive

CC(CCc1ccccc1)NCC(O)c1ccc(O)c(C(N)=O)c1 (stereo not given)
Potency [1]: inactive
Potency [2]: inactive
outcome [3]: inactive
Potency [4]: inactive
Potency [5]: inactive
outcome [6]: inactive

CC(C)C[C@H]1C(=O)N2CCC[C@H]2[C@]2(O)O[C@](NC(=O)[C@@H]3C=C4c5cccc6[nH]c(Br)c(c56)C[C@H]4N(C)C3)(C(C)C)C(=O)N12
Potency [1]: inactive
Potency [2]: inactive

C/C=C(/C(=C/C)c1ccc(O)cc1)c1ccc(O)cc1
Potency [1]: inactive
Potency [2]: inactive

CCOC(=O)/C=C(C)/C=C/C=C(C)/C=C/c1c(C)cc(OC)c(C)c1C
Potency [1]: inactive

Oc1c(I)cc(I)c2cccnc12
Potency [1]: inactive
Potency [2]: inactive

C[C@H](CCC(=O)O)[C@H]1CC[C@H]2[C@@H]3C(=O)C[C@@H]4CC(=O)CC[C@]4(C)[C@H]3CC(=O)[C@]12C
Potency [1]: inactive
Potency [2]: inactive

CCN(CCCCOC(=O)c1ccc(OC)c(OC)c1)C(C)Cc1ccc(OC)cc1 (stereo not given)
Potency [1]: inactive
Potency [2]: inactive

CCOC(=O)[C@H](CCc1ccccc1)N[C@@H](C)C(=O)N1Cc2ccccc2C[C@H]1C(=O)O
Potency [1]: inactive

CC(=O)CC(c1ccc([N+](=O)[O-])cc1)c1c(O)c2ccccc2oc1=O (stereo not given)
Potency [1]: inactive

COc1cc2c(cc1OC)[C@@H]1CC(=O)[C@@H](CC(C)C)CN1CC2
Potency [1]: inactive

CN1[C@@H]2CC[C@H]1CC(OC(=O)c1c[nH]c3ccccc13)C2 (stereo not given in full)
Potency [1]: inactive
Potency [2]: inactive
outcome [3]: inactive
Potency [4]: inactive
Potency [5]: inactive
outcome [6]: inactive

O=C(OCC(O)CO)c1ccccc1Nc1ccnc2cc(Cl)ccc12 (stereo not given)
Potency [1]: inactive

O=C1OCCN1/N=C/c1ccc([N+](=O)[O-])o1
Potency [1]: inactive
Potency [2]: inactive

CCCC(=O)Nc1ccc(OCC(O)CNC(C)C)c(C(C)=O)c1 (stereo not given)
Potency [1]: inactive
Potency [2]: inactive

CCC(NC(C)C)C(O)c1ccc(O)c(O)c1 (stereo not given)
Potency [1]: inactive
Potency [2]: inactive

C[C@]12C=CC(=O)C=C1[C@@H](F)C[C@@H]1[C@@H]2[C@@H](O)C[C@@]2(C)[C@H]1CC[C@]2(O)C(=O)CO
Potency [1]: inactive
Potency [2]: inactive

OC[C@H]1O[C@H](O[C@]2(CCl)O[C@H](CCl)[C@@H](O)[C@@H]2O)[C@H](O)[C@@H](O)[C@H]1Cl
Potency [1]: inactive
Potency [2]: inactive
outcome [3]: inactive
Potency [4]: inactive
Potency [5]: inactive
outcome [6]: inactive

CC(=O)O[C@H]1C[C@@H]2CC[C@@H]3[C@H](CC[C@@]4(C)[C@H]3C[C@H]([N+]3(C)CCCCC3)[C@@H]4OC(C)=O)[C@@]2(C)C[C@@H]1[N+]1(C)CCCCC1
Potency [1]: inactive
Potency [2]: inactive

CN1CCCC(CC2c3ccccc3Sc3ccccc32)C1 (stereo not given)
Potency [1]: inactive
Potency [2]: inactive

C=C1C(=C/C=C2\CCC[C@]3(C)[C@@H]([C@H](C)/C=C/[C@@H](O)C4CC4)CC[C@@H]23)C[C@@H](O)C[C@@H]1O
Potency [1]: inactive

CCCCC(=O)O[C@]1(C(=O)CO)CC[C@H]2[C@@H]3CCC4=CC(=O)CC[C@]4(C)[C@H]3[C@@H](O)C[C@@]21C
Potency [1]: inactive
Potency [2]: inactive

Source: PubChem BioAssay (NCATS)
